Reference: the supplement of paper PMC10849652
About 8,800 targets were measured; listed, in parts, are those with a hit and a random draw of the rest. About 0.5% of all pairs of compound and target were hits. Unmarked numbers belong to inactive results.

How the values were obtained:
Assay in all cases: log2 fold change, soluble protein after heating vs DMSO (PISA); higher = thermal stabilisation; K562 lysate, 10 uM; active = over 0.2 and 3.5 SD of the protein, either way, in both replicates (recomputed)
[1] = compound: NCC(=O)Nc1ccc(-n2nc(C(F)(F)F)cc2-c2ccc3c(ccc4ccccc43)c2)cc1
Method in brief: (§1)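 Dounce homogenisation of K562 pellets in PBS pH 7.4 with 1 mM MgCl2 produced a crude extract, used at 1 mg/mL protein. Exposure to 10 μM compound lasted 30 min, and aliquots were then heated for 3 min across 48°C-58°C, pooled and brought to 0.5% NP-40 at 4°C. The supernatant after 21,000xg for 90 min was quantified by TMTpro 16plex LC-MS/MS with channel sums equalised. Duplicate values are given as log-two fold change in thermal stability relative to solvent controls.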

[2] = compound: O=C(CCCCCCC(=O)Nc1ccccc1)NO [vorinostat]
Method in brief: as §1

[3] = compound: O=C(O)c1ccc2c(c1)nc(Nc1cccc(Cl)c1)c1ccncc12 [silmitasertib]
Method in brief: as §1

[4] = compound: O=C1NC(=O)C(c2cnc3ccccn23)=C1c1cn2c3c(cc(F)cc13)CN(C(=O)N1CCCCC1)CC2
Method in brief: as §1

[5] = compound: c1cn2cc(-c3ccc4cn[nH]c4c3)nc(Nc3ccc(N4CCOCC4)cc3)c2n1 [entospletinib]
Method in brief: as §1

Sequence of UniProt Q86WR0 (Q86WR0 whole entry, looked up): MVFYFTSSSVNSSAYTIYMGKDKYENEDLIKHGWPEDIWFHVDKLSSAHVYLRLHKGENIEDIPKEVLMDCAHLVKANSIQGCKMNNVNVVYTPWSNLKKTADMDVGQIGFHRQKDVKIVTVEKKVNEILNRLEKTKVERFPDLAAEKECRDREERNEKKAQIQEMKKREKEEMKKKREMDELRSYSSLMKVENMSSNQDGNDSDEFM
Sequence of UniProt Q13825 (Q13825 whole entry, looked up): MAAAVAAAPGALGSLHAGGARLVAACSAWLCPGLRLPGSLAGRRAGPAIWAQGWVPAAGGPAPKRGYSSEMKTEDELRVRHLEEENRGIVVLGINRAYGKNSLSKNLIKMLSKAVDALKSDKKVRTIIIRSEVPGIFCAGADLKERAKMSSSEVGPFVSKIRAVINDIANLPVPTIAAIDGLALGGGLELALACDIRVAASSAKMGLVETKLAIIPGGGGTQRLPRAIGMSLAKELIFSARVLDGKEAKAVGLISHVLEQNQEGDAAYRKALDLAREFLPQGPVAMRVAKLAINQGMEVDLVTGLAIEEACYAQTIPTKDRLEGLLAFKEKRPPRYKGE
Sequence of UniProt Q8ND76 (Q8ND76 whole entry, looked up): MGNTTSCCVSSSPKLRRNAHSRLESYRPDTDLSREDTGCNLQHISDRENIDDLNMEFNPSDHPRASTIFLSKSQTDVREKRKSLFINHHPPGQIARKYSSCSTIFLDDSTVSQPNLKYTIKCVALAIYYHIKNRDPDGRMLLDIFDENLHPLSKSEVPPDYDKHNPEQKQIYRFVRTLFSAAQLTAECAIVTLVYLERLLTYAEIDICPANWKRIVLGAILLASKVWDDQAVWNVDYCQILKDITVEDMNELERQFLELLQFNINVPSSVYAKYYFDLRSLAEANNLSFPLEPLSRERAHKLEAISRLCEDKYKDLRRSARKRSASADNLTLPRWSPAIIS
Sequence of UniProt Q7L2Z9 (Q7L2Z9 whole entry, looked up): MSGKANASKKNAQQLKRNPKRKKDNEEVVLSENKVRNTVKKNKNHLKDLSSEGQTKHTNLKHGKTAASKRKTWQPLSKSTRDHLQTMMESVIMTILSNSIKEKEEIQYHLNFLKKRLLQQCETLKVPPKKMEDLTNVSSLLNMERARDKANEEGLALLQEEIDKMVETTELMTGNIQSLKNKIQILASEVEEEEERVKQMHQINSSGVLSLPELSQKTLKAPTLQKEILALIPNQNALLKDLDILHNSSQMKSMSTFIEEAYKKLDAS
Sequence of UniProt Q96B23 (Q96B23 whole entry, looked up): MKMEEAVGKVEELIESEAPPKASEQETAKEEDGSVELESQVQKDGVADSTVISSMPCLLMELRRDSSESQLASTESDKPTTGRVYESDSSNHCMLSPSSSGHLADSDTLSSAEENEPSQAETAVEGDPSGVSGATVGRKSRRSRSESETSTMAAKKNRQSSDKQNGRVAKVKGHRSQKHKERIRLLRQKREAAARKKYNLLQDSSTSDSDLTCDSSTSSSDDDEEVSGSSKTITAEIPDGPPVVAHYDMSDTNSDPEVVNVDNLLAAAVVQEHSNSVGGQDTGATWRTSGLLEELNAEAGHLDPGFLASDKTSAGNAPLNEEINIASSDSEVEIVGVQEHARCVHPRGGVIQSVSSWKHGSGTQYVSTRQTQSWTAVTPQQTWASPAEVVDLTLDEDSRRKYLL
Sequence of UniProt Q13554 (Q13554 whole entry, looked up): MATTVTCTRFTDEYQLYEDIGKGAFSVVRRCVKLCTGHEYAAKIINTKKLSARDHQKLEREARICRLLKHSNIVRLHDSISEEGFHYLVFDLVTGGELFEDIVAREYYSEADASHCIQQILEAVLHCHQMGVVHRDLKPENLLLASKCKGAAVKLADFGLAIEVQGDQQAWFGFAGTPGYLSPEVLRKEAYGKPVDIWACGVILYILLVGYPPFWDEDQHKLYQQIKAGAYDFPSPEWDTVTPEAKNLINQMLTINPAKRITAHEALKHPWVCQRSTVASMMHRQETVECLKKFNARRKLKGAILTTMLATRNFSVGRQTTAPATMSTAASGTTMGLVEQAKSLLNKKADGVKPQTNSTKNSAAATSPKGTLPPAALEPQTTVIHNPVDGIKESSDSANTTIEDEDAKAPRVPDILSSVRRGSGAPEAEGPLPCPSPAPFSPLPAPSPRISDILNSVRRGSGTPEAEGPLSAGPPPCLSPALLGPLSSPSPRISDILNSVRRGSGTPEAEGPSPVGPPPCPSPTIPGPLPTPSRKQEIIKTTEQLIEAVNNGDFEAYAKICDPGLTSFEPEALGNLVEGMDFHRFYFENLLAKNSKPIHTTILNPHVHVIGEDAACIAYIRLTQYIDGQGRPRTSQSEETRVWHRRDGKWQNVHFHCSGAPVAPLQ
Sequence of UniProt O60566 (O60566 whole entry, looked up): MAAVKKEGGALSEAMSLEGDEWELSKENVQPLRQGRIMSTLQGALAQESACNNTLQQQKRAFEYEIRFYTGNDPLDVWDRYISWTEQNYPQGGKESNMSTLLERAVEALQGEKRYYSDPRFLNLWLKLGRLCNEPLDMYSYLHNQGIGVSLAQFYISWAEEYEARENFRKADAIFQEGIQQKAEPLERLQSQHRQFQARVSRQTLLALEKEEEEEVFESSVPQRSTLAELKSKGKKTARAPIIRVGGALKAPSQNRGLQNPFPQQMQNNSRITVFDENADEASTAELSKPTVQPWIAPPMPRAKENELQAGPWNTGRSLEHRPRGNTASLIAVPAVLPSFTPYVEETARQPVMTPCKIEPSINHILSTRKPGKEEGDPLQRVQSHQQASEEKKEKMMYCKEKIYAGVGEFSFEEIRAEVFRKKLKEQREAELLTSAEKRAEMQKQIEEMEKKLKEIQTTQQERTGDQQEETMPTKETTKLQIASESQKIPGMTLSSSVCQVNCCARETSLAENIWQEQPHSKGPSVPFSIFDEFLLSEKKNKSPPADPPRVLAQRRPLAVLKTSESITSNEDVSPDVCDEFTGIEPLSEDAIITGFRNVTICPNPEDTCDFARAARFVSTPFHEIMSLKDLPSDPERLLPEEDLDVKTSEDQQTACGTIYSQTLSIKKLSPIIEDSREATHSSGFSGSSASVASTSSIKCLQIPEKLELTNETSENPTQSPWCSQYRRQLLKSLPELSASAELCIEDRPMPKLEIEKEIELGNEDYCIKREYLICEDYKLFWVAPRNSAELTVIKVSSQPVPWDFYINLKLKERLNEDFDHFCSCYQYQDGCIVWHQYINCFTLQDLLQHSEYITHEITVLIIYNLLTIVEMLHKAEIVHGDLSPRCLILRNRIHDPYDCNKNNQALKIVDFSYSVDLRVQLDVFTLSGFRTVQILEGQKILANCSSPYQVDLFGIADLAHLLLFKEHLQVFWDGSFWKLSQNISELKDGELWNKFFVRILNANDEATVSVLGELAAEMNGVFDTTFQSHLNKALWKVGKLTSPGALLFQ
Sequence of UniProt Q8N5S9 (Q8N5S9 whole entry, looked up): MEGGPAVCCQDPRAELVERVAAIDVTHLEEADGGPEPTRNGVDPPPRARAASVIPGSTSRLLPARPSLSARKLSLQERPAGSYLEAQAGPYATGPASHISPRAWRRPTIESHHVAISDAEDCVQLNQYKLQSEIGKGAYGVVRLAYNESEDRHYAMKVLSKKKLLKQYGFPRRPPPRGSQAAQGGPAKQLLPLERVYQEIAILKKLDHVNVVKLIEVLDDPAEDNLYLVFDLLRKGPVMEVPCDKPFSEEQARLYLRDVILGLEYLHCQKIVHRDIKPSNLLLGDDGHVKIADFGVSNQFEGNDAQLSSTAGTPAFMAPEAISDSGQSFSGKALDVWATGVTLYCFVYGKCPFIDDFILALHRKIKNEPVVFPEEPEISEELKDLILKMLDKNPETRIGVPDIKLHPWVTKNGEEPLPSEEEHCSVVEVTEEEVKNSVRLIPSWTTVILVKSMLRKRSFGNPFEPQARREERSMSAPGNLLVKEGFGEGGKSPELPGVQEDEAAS
Sequence of UniProt Q9Y6K0 (Q9Y6K0 whole entry, looked up): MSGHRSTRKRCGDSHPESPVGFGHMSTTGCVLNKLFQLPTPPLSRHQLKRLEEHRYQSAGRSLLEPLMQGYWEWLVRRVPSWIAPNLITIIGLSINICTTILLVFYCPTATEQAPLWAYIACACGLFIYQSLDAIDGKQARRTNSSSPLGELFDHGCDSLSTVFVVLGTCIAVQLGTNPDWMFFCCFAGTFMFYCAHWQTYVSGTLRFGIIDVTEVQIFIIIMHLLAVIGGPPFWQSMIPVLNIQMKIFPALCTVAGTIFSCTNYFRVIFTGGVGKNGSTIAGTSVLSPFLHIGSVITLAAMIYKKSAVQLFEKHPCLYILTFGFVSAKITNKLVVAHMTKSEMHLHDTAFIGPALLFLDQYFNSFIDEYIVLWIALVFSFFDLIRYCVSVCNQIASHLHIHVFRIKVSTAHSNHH
Sequence of UniProt A6NDU8 (A6NDU8 whole entry, looked up): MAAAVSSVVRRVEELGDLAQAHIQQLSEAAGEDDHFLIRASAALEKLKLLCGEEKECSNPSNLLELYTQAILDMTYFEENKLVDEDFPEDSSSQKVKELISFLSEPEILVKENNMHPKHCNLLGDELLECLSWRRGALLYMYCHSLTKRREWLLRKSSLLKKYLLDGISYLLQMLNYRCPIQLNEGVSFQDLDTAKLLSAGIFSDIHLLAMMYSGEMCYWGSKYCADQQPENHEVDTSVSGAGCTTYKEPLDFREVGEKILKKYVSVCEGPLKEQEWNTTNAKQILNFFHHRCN
Sequence of UniProt Q96NL8 (Q96NL8 whole entry, looked up): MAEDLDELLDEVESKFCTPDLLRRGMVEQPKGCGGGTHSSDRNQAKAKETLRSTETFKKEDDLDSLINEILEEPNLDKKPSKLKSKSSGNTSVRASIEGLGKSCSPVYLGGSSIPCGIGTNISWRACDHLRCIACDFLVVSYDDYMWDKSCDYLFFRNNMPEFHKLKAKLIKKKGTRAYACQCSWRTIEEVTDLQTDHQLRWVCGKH
Sequence of UniProt Q9Y2V2 (Q9Y2V2 whole entry, looked up): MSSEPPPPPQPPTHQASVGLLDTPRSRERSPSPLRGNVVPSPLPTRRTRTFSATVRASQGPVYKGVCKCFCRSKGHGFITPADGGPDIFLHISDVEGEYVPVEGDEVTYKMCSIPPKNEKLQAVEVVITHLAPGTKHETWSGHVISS

Row | Target | log2 fold change [1] | log2 fold change [2] | log2 fold change [3] | log2 fold change [4] | log2 fold change [5]
1 | BUB1B isoform 3 (UniProt O60566) | 0.004 | -0.376 (active) | 0.015 | 0.006 | 0.013
2 | CDC40 (UniProt O60508) | 0.029 | 0.08 | 0.015 | 0.005 | 0.014
3 | CBR1 (UniProt P16152) | -0.01 | -0.377 (active) | -0.024 | 0.033 | 0.006
4 | CCNA2 (UniProt P20248) | 0.005 | 0.075 | -0.06 | -0.026 | -0.011
5 | CDC16 (UniProt Q13042) | -0.068 | -0.265 (active) | 0.023 | -0.006 | -0.015
6 | CCNY (UniProt Q8ND76) | 0.076 | -0.822 (active) | -0.018 | -0.002 | -0.074
7 | ATM (UniProt Q13315) | 0.058 | -0.093 | 0.118 | -0.033 | 0.036
8 | ATG13 isoform 2 (UniProt O75143) | 0.01 | 0.051 | -0.01 | 0.024 | -0.008
9 | CASP3 (UniProt P42574) | -0.031 | 0.058 | -0.02 | 0.007 | -0.027
10 | CD80 (UniProt P33681) | 0.018 | -0.028 | -0.067 | -0.066 | -0.162
11 | CDS2 (UniProt O95674) | 0.007 | 0.093 | 0.024 | -0.065 | -0.028
12 | C15orf41 (UniProt Q9Y2V0) | -0.124 | -0.362 (active) | -0.011 | -0.012 | 0.04
13 | ATXN2 (UniProt F8WB05) | 0.013 | 0.011 | 0.271 | 0.115 | -0.016
14 | ATP9B (UniProt O43861) | 0.013 | 0.012 | 0.005 | -0.045 | 0
15 | ATP6V1B1 (UniProt P15313) | -0.005 | 0.083 | -0.013 | -0.006 | 0.014
16 | CCDC47 (UniProt Q96A33) | 0.002 | 0.207 (active) | 0.026 | 0.011 | -0.007
17 | C18orf25 (UniProt Q96B23) | 0.03 | 0.089 | -0.147 | -0.034 | 0.036
18 | CCDC51 (UniProt Q96ER9) | 0.002 | 0.153 | 0.011 | 0.015 | -0.046
19 | AUH (UniProt Q13825) | 0.1 | -0.068 | 0.017 | -0.063 | -0.11
20 | C16orf70 (UniProt Q9BSU1) | -0.013 | -0.382 (active) | 0.019 | -0.015 | -0.104
21 | BLM (UniProt P54132) | 0.03 | -0.056 | 0.044 | 0.003 | -0.002
22 | CDC42BPA isoform 6 (UniProt Q5VT25) | -0.008 | -0.224 (active) | 0.018 | 0.001 | 0
23 | CCNB2 (UniProt O95067) | 0.01 | -0.115 | -0.079 | -0.08 | 0.044
24 | CAMK2B (UniProt Q13554) | 0.014 | -0.133 | -0.017 | 0.056 | -0.02
25 | CCP110 (UniProt O43303) | -0.033 | -0.102 | -0.131 | -0.124 | 0.045
26 | CELF2 isoform 3 (UniProt O95319) | 0.036 | -0.028 | -0.012 | -0.041 | 0.033
27 | CDK13 (UniProt Q14004) | -0.089 | -0.088 | 0.093 | -0.012 | -0.013

Row | Target | log2 fold change [1] | log2 fold change [2] | log2 fold change [3] | log2 fold change [4] | log2 fold change [5]
28 | CARHSP1 (UniProt Q9Y2V2) | 0.045 | 0.052 | -0.006 | 0.056 | -0.049
29 | BMS1 (UniProt Q14692) | 0.024 | -0.037 | 0.04 | 0.033 | 0.045
30 | CBX5 (UniProt P45973) | 0.033 | -0.062 | -0.005 | -0.048 | 0.014
31 | CENPQ (UniProt Q7L2Z9) | -0.016 | 0.061 | -0.014 | 0.028 | 0.047
32 | CAMKK1 isoform 2 (UniProt Q8N5S9) | 0.006 | -0.255 | 0.072 | -0.007 | -0.078
33 | CHD5 (UniProt Q8TDI0) | 0.059 | -0.261 (active) | 0.007 | 0.042 | 0.025
34 | C8orf37 (UniProt Q96NL8) | 0.206 | 0.084 | 0.044 | 0.008 | -0.035
35 | CARS isoform 3 (UniProt P49589) | 0.018 | -0.254 (active) | 0.018 | -0.049 | 0.008
36 | CAMK1 (UniProt Q14012) | -0.13 | 0.027 | -0.059 | 0.062 | 0.115
37 | ATXN2 (UniProt Q99700) | 0.024 | -0.282 (active) | -0.01 | -0.005 | -0.008
38 | CCDC25 (UniProt Q86WR0) | 0.025 | 0.025 | -0.032 | -0.011 | 0.009
39 | CCDC85B (UniProt Q15834) | -0.039 | 0.088 | 0.042 | -0.077 | -0.397
40 | CDC123 (UniProt O75794) | -0.064 | -0.019 | 0.015 | -0.032 | 0.043
41 | CEP76 (UniProt Q8TAP6) | -0.1 | -0.055 | 0.027 | -0.051 | 0.039
42 | C5orf51 (UniProt A6NDU8) | 0.042 | -0.501 (active) | 0.036 | -0.003 | 0.015
43 | ATP6V0A2 (UniProt Q9Y487) | -0.033 | 0.127 | -0.016 | -0.021 | 0.012
44 | BCKDHB (UniProt P21953) | 0.055 | -0.275 (active) | 0.076 | 0.072 | -0.123
45 | AURKAIP1 (UniProt Q9NWT8) | 0.073 | 0.08 | -0.01 | 0.071 | -0.081
46 | CEP41 (UniProt Q9BYV8) | 0.002 | -0.558 (active) | -0.026 | -0.152 | -0.017
47 | CASP6 (UniProt P55212) | -0.014 | -0.049 | 0.045 | -0.018 | -0.01
48 | CDK9 isoform 2 (UniProt P50750) | 0.081 | -0.198 | 0.164 | 0.402 | 0.038
49 | CANX isoform 2 (UniProt P27824) | 0.018 | 0.131 | -0.004 | -0.015 | -0.004
50 | ATAD1 (UniProt Q8NBU5) | -0.047 | -0.617 (active) | 0.021 | 0.002 | 0.008
51 | CCNK isoform 4 (UniProt O75909) | 0.032 | 0.093 | -0.007 | -0.051 | -0.002
52 | CEPT1 (UniProt Q9Y6K0) | -0.037 | 0.103 | -0.016 | 0.029 | -0.016
53 | ATP2B4 (UniProt P23634) | -0.026 | -0.042 | -0.003 | -0.079 | -0.042
